# Measurements reported in PubChem BioAssay (NCATS).
# Inconclusive results are not listed. Activity calls are given as the source filed them. Unless noted, calls follow the shape of the dose curve; as a rule, active = well fitted curve in the direction sought with a large enough effect; inconclusive = small, poorly fitted or top-dose-only effect, or another doubt; inactive = no such curve, though single readings can be large; an effect the other way counts as inactive or inconclusive.
# What was measured:
# [1] = target: Lysosomal acid glucosylceramidase (Homo sapiens) (UniProt P04062); assay: Glucocerebrosidase-p2 (AID 348; in the data active = potency below about 10 µM; also: potency is read from the fitted curve at half-maximal effect); conditions: purified GBA, blue fluorogenic substrate, 40 min
# Sequence of Lysosomal acid glucosylceramidase (Homo sapiens) (P04062 whole entry, looked up): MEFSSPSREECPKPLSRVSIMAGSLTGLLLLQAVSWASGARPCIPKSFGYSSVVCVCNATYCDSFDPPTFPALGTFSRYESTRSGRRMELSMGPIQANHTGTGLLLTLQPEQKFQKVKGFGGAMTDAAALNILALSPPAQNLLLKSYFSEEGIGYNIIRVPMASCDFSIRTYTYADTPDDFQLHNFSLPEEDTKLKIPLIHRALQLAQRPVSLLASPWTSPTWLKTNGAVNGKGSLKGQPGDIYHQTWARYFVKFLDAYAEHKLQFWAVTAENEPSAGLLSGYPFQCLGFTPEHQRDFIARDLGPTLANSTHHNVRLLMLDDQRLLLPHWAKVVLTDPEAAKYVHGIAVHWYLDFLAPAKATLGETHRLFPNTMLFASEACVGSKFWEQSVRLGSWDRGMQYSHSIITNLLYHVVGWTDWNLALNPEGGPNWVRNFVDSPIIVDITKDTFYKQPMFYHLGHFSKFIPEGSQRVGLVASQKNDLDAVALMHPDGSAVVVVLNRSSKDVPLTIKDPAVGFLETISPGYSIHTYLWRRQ
# Summary of the method: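 Normal human glucocerebrosidase (0.2 nM) with blue fluorogenic substrate (80 uM final) in citrate/phosphate pH 5.9 with 10mM sodium taurocholate, 0.01% tween-20; 40 min RT, NaOH/glycine stop; fluorescence Ex 365/Em 440; AC50 from a titration from 0.6 nM upwards.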
# [2] = AP1 Signaling Pathway (AID 357; active = well fitted curve in either direction with a large enough effect, not every such curve was filed as active;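 also: ME-180 reporter cells stimulated with EGF at its EC50 level; % is scaled to controls: 0 for no effect and ±100 for the full control effect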); conditions: ME-180 AP-1-bla reporter, EGF-induced, beta-lactamase ratio, 5 h; at 7.69 µM (top of the series) unless noted
# Summary of the method: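 Read-out was the 460nm/530nm emission ratio (excitation 405nm) after CCF4 loading for 2.5 hours at room temperature. Cells carried an AP-1-driven beta-lactamase reporter, were stimulated with EC50 EGF plus compound for 5 hours, and AC50 values came from titrations.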
# [3] = target: Cytochrome P450 1A2 (Homo sapiens) (UniProt P05177); assay: p450-cyp1a2 (AID 410; calls by dose curve; also: potency is read from the fitted curve at half-maximal effect); conditions: recombinant CYP1A2, luciferin-ME demethylation, luminescence; series mostly up to 57 µM
# Sequence of Cytochrome P450 1A2 (Homo sapiens) (P05177 whole entry, looked up): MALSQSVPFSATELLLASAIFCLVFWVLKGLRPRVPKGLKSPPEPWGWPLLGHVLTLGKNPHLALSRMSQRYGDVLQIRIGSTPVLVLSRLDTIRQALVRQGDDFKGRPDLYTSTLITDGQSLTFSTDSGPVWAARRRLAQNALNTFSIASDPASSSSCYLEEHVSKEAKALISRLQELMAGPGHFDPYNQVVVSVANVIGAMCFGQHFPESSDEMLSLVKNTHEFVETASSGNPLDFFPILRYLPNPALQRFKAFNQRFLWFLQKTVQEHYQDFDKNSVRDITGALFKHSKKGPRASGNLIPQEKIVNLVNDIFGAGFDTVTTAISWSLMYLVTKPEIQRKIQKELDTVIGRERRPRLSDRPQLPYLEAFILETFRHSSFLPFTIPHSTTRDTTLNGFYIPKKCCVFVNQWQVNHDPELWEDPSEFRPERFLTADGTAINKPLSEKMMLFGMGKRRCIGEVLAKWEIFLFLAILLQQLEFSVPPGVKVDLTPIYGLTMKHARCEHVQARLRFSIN
# Summary of the method: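 Read-out is luminescence from luciferin produced by CYP1A2 demethylation of Luciferin-ME (100uM, at Km). Detection reagent stopped the 60 min NADPH-dependent reaction; signals were normalized to 57 uM furafylline.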
# [4] = NFAT Signaling Pathway (AID 444; active = well fitted curve in either direction with a large enough effect, not every such curve was filed as active;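 also: carbachol stimulus at about its EC50 of 1 µM final; % is scaled to controls: 0 for no effect and ±100 for the full control effect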); conditions: Jurkat NFAT-bla M1, carbachol, beta-lactamase ratio, 5 h; at 7.69 µM (top of the series) unless noted
# Summary of the method: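 Read-out: CCF4 FRET ratio (460 nm/530 nm) after 1 h RT dye loading, used for %activity and AC50 from titration series. Cells: Jurkat NFAT-β-lactamase/M1 line, treated with compound plus 1 uM carbachol for 5 h, 37 °C.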
# [5] = Stat Signaling Pathway (AID 446; active = well fitted curve in either direction with a large enough effect, not every such curve was filed as active;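 also: ME-180 cervical cancer cells given 40 pM IL-6 alongside compound; SIE-controlled beta-lactamase reporter measured as 460/530 nm FRET emission ratio; % is scaled to controls: 0 for no effect and ±100 for the full control effect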); conditions: ME-180 (cervical carcinoma) SIE beta-lactamase reporter, IL-6 stimulated, 5 h; at 7.69 µM (top of the series) unless noted
# Summary of the method: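 Compound effects on IL-6-induced STAT reporter activity were measured in ME-180 cells. After overnight culture, cells were co-treated with 40 pM IL-6 for 5 hrs before beta-lactamase substrate loading at room temperature.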
# [6] = target: Glucocorticoid receptor (Homo sapiens) (UniProt P04150); assay: GR-GFP Redistribution (AID 450;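 active = compounds whose dose series gives a full or clear partial fitted curve of increased nuclear translocation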; also: potency is read from the fitted curve at half-maximal effect); conditions: U2OS GR-GFP nuclear translocation, laser cytometry, 2 h
# Sequence of Glucocorticoid receptor (Homo sapiens) (P04150 whole entry, looked up, the tested form may be a part): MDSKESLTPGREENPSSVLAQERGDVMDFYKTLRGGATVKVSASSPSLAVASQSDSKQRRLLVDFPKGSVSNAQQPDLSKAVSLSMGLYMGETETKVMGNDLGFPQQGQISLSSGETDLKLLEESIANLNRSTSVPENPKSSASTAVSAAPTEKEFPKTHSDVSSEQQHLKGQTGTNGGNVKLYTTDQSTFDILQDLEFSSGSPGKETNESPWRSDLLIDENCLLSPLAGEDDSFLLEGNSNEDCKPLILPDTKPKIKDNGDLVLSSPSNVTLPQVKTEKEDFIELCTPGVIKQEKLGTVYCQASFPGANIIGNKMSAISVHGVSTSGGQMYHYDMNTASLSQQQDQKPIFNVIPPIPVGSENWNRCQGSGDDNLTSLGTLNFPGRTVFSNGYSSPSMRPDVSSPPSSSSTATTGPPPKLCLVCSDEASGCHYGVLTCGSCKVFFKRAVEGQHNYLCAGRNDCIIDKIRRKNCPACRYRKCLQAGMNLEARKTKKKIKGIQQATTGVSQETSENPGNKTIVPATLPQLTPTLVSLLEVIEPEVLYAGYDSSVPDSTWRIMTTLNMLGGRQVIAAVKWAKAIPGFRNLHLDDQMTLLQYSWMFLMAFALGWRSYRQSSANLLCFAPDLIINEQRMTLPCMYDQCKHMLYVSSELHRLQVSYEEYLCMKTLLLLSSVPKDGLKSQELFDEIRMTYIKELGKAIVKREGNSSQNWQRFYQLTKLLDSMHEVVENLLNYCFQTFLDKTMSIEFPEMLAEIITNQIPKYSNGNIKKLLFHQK
# [7] = target: Glucocorticoid receptor (Homo sapiens) (UniProt P04150); assay: GR-EFC Redistribution (AID 451; calls by dose curve; also: potency is read from the fitted curve at half-maximal effect); conditions: CHO-K1 GR-EFC translocation, beta-gal luminescence, 2 h
# Summary of the method: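 Translocation of GR-ED fusion to nuclear EA restores b-gal, read by luminescence after 1 h room-temperature detection. Engineered CHO-K1 biosensor cells, 1,000/well, exposed 2 h at 37 C to titrations up to 46 uM final.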
# [8] = target: Mitogen-activated protein kinase 10 (Mus musculus) (UniProt Q61831); assay: JNK3 AlphaScreen Assay (AID 530; active = well fitted curve in either direction with a large enough effect, not every such curve was filed as active;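 also: kinase came from lysate of stimulated human HepG2 cells; signal reports phosphorylation of biotinylated GST-cJun 1-79 at Ser73 with 10 µM ATP; % is scaled to controls: 0 for no effect and ±100 for the full control effect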); conditions: JNK3 lysate, c-Jun phosphorylation; series mostly up to 57.1 µM
# Summary of the method: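 Kinase buffer: 20 mM Tris-HCl pH 7.6, 10 mM MgCl2, 1 mM DTT, 0.1 mM Na3VO4, 0.01% Tween-20; ATP 10 uM. Substrate biotin-GST-cJun(1-79), enzyme from activated HepG2 lysates. Detection by Ser73 phospho-antibody AlphaScreen.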
# [9] = target: Cytochrome P450 2C9 (Homo sapiens) (UniProt P11712); assay: qHTS Assay for Inhibitors and Substrates of Cytochrome P450 2C9 (AID 883); conditions: recombinant CYP2C9, luciferin-H luminescence, 60 min; series mostly up to 57.1 µM; also: % is scaled to controls: 0 for no effect and ±100 for the full control effect; nearly all actives have a fitted effect of over 60% in size
# Sequence of Cytochrome P450 2C9 (Homo sapiens) (P11712 whole entry, looked up): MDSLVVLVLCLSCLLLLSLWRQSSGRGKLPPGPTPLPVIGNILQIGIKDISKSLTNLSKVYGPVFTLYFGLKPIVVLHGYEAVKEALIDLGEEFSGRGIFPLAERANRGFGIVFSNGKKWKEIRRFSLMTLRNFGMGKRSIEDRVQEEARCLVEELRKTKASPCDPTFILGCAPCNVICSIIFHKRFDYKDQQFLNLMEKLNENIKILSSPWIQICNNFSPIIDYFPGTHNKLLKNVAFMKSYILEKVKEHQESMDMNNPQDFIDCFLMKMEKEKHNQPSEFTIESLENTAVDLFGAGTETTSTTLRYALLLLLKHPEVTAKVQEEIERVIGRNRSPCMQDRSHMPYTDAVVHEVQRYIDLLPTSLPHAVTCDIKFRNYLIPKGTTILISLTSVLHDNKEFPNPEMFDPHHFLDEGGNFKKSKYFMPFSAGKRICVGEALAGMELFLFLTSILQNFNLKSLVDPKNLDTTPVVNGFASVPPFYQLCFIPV
# Summary of the method: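 Inhibition of CYP2C9 is scored as loss of luminescence, with 57uM sulphaphenazole defining 100% inhibition. Substrate Luciferin-H is used at 100uM, equal to its KM; enzyme at 10nM in 25mM KPO4, 60 min at 37C with NADPH regeneration.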
# [10] = target: Cytochrome P450 2C19 (Homo sapiens) (UniProt P33261); assay: qHTS Assay for Inhibitors and Substrates of Cytochrome P450 2C19 (AID 899); conditions: recombinant CYP2C19, luciferin-H EGE luminescence; series mostly up to 57.1 µM; also: potency is read from the fitted curve at half-maximal effect; nearly all actives have a fitted effect of over 60% in size
# Sequence of Cytochrome P450 2C19 (Homo sapiens) (P33261 whole entry, looked up): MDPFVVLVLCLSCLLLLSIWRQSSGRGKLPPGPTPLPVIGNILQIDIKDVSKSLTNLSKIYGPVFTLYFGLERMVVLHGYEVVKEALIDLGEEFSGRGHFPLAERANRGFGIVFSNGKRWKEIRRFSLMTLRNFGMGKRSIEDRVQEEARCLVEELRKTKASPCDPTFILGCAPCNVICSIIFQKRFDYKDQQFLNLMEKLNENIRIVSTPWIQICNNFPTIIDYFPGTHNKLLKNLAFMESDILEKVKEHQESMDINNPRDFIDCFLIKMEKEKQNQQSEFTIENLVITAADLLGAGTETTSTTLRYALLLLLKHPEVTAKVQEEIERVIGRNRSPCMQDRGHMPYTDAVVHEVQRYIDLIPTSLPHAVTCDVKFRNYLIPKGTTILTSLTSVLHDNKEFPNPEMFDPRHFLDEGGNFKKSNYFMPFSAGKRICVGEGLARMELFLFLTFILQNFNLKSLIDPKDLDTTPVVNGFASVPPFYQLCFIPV
# Summary of the method: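 5nM enzyme + 10uM Luciferin-H EGE (=KM), 50mM KPO4; cpd pin-transferred, 10 min 37C; NADPH regen, 60 min 37C; stopped w/ luciferin detection reagent, 20 min; luminescence. Normalized to 57uM ketoconazole (AC100).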
# [11] = qHTS Assay for Lipid Storage Modulators (AID 1519; calls by dose curve); conditions: Drosophila S3 cells, BODIPY lipid droplet/cell ratio, laser cytometry, cells loaded with oleic acid; for activity change, negative = inhibition: at 57.5 µM (top of the series)
# Summary of the method: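 Cells seeded at 5,000 per well were treated with compounds over a concentration series and loaded with oleic acid (400 uM, as added). Lipid droplet fluorescence (488 nm excitation, 500-530 nm channel) was read by laser-scanning cytometry and normalized to 20 uM Triacsin C.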
# [12] = target: Ubiquitin carboxyl-terminal hydrolase 1 (Homo sapiens) (UniProt O94782); assay: Inhibitors of USP1/UAF1: Pilot qHTS (AID 504865); conditions: purified USP1/UAF1, Ub-rhodamine cleavage fluorescence; series mostly up to 54.9 µM; also: nearly all actives have a fitted effect of over 35% in size; also: potency is read from the fitted curve at half-maximal effect
# Sequence of Ubiquitin carboxyl-terminal hydrolase 1 (Homo sapiens) (O94782 whole entry, looked up): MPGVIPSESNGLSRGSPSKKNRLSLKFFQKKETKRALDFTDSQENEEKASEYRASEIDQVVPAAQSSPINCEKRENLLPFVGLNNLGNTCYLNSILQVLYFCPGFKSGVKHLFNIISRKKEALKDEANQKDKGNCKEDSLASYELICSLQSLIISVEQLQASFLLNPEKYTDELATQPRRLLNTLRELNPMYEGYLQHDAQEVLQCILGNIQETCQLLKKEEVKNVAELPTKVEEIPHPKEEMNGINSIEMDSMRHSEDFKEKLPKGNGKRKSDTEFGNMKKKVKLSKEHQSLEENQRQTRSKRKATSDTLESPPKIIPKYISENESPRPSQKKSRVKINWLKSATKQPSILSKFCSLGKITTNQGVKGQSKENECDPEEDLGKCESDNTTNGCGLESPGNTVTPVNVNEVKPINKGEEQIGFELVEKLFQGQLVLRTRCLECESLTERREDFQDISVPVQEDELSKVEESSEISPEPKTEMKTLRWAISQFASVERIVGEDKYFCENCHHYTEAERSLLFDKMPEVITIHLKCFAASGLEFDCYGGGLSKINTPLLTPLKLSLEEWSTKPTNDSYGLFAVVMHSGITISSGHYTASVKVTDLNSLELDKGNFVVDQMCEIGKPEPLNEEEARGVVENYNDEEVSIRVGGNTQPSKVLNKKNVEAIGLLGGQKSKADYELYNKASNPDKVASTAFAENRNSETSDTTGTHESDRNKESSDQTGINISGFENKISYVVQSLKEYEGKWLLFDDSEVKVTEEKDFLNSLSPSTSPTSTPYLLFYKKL
# Summary of the method: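 Enzyme-free wells gave the negative control, while test wells held 1nM USP1/UAF1 preincubated with compound for 15 min at room temperature. Ub-Rho at 150nM final started the reaction, and fluorescence at 480/540 nm was recorded kinetically.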
# [13] = Primary qHTS for small molecule stabilizers of the endoplasmic reticulum resident proteome: Secreted ER Calcium Modulated Protein (SERCaMP) assay (AID 1508630); conditions: SH-SY5Y GLuc-SERCaMP (Gaussia luciferase released on ER calcium loss) secretion, thapsigargin, luminescence; series mostly up to 38.4 µM; also: % is scaled to controls: 0 for no effect and ±100 for the full control effect
# Summary of the method: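 The SH-SY5Y reporter protocol was run at 3 concentrations up to 38.3 uM (primary) or 11 concentrations (follow-up): 16 h compound, 100 nM thapsigargin for 4 h, then extracellular luciferase luminescence.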
# [14] = target: Cytochrome P450 3A4 (Homo sapiens) (UniProt P08684); assay: qHTS Assay for Inhibitors and Substrates of Cytochrome P450 3A4 (AID 884); conditions: recombinant CYP3A4, Luciferin-PPXE luminescence; series mostly up to 57.1 µM; also: potency is read from the fitted curve at half-maximal effect; nearly all actives have a fitted effect of over 50% in size
# Sequence of Cytochrome P450 3A4 (Homo sapiens) (P08684 whole entry, looked up): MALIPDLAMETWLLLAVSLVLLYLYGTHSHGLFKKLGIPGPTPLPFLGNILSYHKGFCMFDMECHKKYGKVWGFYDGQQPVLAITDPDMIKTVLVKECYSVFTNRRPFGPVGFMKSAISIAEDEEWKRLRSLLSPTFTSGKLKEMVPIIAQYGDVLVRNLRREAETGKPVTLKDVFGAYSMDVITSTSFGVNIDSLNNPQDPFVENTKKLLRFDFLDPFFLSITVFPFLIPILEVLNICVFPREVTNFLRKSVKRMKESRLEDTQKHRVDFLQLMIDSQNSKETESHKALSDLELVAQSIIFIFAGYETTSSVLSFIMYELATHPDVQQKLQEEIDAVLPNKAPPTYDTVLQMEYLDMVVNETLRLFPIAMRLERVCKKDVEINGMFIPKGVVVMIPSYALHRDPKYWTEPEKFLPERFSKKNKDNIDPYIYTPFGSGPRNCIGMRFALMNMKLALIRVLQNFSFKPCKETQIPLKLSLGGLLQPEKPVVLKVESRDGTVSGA
# Summary of the method: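 Luminescent readout of luciferin produced by CYP3A4 (20 nM) dealkylation of Luciferin-PPXE, 25 uM (its KM). NADPH-driven reaction ran 60 min at RT after 10 min compound preincubation; data scaled to 57 uM ketoconazole as 100% inhibition.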
# [15] = target: Cytochrome P450 3A4 (Homo sapiens) (UniProt P08684); assay: qHTS Assay for Activators of Cytochrome P450 3A4 (AID 885); conditions: recombinant CYP3A4, Luciferin-PPXE luminescence, 60 min; series mostly up to 57.1 µM; also: nearly all actives have a fitted effect of over 65% in size
# Summary of the method: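 CYP3A4 activity: Luciferin-PPXE O-dealkylation, 25uM substrate, 200mM KPO4, RT throughout. Read-out is luciferase luminescence; higher values reflect activation.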
# [16] = Confirmation and Secondary Assay for Modulators of Hemoglobin Beta Chain Splicing at IVS2 654 locus (AID 910); conditions: HeLa EGFP-654 splicing reporter, GFP fluorescence, 48 h; series mostly up to 38.3 µM;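 also: HeLa cells stably carrying EGFP split by mutant beta-globin IVS2-654 intron; per-well total GFP intensity by laser scanning cytometry after 2-day treatment; % of control where 0% means no effect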
# Summary of the method: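 Readout: per-well total peak green fluorescence (488 nm ex, 500–520 nm em) from objects 5–250 µm, reflecting correct splicing of an EGFP-654 reporter. Compounds were applied for 2 days at 37 °C to overnight-plated HeLa EGFP-654 cells; controls were DMSO and 500 nM IVS2-654 PNA.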
# [17] = Confirmation and Secondary Assay for Modulators of Hemoglobin Beta Chain Splicing at IVS2 705 locus (AID 930); conditions: HeLa EGFP-705 splicing reporter, GFP fluorescence, 48 h; series mostly up to 38.3 µM;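 also: HeLa cells stably expressing the EGFP-705 splicing reporter; GFP fluorescence per well restored by corrected splicing of the IVS2-705 intron in EGFP; % of control where 0% means no effect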
# Summary of the method: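 Stable HeLa line with EGFP disrupted by mutant beta-globin intron 2 (705). Overnight attachment, then 2 days of compound at 37C, 5% CO2. Signal: peak GFP intensity summed over objects 5-250 µm.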
# [18] = target: 3',5'-cyclic-AMP phosphodiesterase 4B (Homo sapiens) (UniProt Q07343); assay: qHTS Assay for Inhibitors of PDE-IV (AID 607; active = well fitted activation curve with a large enough effect in the main read-out, with a control signal flat, not every such curve was filed as active; also: % of control where 0% means no effect); conditions: HEK293 ACTOne CNG channel cells, membrane potential fluorescence; series mostly up to 22.9 µM
# Sequence of 3',5'-cyclic-AMP phosphodiesterase 4B (Homo sapiens) (Q07343 whole entry, looked up): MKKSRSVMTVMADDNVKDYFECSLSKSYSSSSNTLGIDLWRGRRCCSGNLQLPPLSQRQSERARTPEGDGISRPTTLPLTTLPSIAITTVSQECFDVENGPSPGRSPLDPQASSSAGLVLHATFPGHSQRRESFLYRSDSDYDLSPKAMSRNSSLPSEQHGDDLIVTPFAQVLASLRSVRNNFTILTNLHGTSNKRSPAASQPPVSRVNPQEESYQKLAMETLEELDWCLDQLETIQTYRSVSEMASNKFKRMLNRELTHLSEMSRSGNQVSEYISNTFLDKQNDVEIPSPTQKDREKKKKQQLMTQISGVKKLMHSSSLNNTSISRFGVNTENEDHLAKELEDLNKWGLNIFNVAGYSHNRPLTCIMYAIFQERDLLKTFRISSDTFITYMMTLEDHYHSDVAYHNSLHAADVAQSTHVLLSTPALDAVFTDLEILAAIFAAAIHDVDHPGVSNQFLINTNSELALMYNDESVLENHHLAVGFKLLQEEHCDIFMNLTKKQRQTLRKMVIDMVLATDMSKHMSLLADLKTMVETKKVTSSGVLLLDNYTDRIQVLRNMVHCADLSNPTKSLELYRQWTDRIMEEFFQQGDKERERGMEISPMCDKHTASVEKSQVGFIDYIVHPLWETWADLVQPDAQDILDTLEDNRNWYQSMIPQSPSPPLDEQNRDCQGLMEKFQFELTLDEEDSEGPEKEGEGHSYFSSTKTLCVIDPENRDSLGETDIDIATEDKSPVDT
# Summary of the method: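 ACTOne HEK293 cells carry a modified cAMP-gated CNG channel and express endogenous PDE4; plated 1000 cells/well, compounds up to 22.9 uM final. Membrane-potential dye fluorescence (ex 535/em 590) was read; parental cells received 10 uM forskolin + 100 uM RO 20-1724.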
# [19] = measured here: cell count channel max response
# [20] = measured here: lipid channel max response
Compound,Potency [1],"activity change, negative = inhibition [2]",Potency [3],"activity change, negative = inhibition [4]","activity, negative = inhibition [5]",Potency [6],Potency [7],outcome [8],"activity change, negative = inhibition [9]",Potency [10],"activity change, negative = inhibition [11]","max response [11, 19]","max response [11, 20]",Potency [12],Potency [13],Potency [14],Potency [15],outcome [16],outcome [17],Potency [18]
COc1ccccc1-c1cc(NCc2ccccc2)ncn1,> 11.4 µM (inactive),3.71% (inactive),2.51 µM (active),-5.25% (inactive),2.32% (inactive),> 46 µM (inactive),> 46 µM (inactive),inactive,35.7% [at 2.29 µM] (inactive),7.94 µM (active),2.28% (inactive),10.9%,10.5%,22.4 µM (active),inactive,–,–,–,–,–
COc1ccccc1CNc1ccnc(-c2ccoc2)n1,> 11.4 µM (inactive),-2.58% (inactive),1.58 µM (active),-21% (inactive),-4.66% (inactive),> 46 µM (inactive),> 46 µM (inactive),inactive,–,7.94 µM (active),8.47% (inactive),-15.1%,2.83%,50.1 µM (active),inactive,2.51 µM (active),inactive,inactive,inactive,–
COCCNc1ccnc(-c2ccccc2CN(C)C)n1,> 11.4 µM (inactive),3.13% (inactive),5.01 µM (active),-0.192% (inactive),11.3% (inactive),> 46 µM (inactive),> 46 µM (inactive),inactive,–,–,1.95% (inactive),-5.81%,7.72%,inactive,inactive,–,–,inactive,inactive,inactive
c1nc(NC2CCNCC2)c2cc(-c3ccc4c(c3)OCO4)ccc2n1,> 11.4 µM (inactive),7.44% (inactive),12.6 µM (active),15.7% (inactive),2.23% (inactive),> 46 µM (inactive),> 46 µM (inactive),inactive,–,–,6.44% (inactive),1.52%,6.41%,inactive,inactive,–,inactive,inactive,inactive,inactive
Cc1noc(C)c1-c1cc(NC2CC2)ncn1,> 11.4 µM (inactive),-3.03% (inactive),0.316 µM (active),3.57% (inactive),5.59% (inactive),> 46 µM (inactive),> 46 µM (inactive),inactive,–,–,11% (inactive),17%,27.1%,inactive,inactive,–,inactive,inactive,inactive,inactive
